Screens deposited in PubChem BioAssay by National Center for Advancing Translational Sciences (NCATS).
A selection: hits, their analogues and other compounds. The true share with any hit is near 6.4%.
Luc counter: Kinase-Glo luciferase inhibition (counter-screen) | Q27757 | Kinase-Glo luciferase, ATP luminescence, 8 min | Potency, µM (doses to about 38.3 µM), hits mostly inhibitors | 200,000 compounds, 0.28% hits | AID 1379; note: nearly all actives have a fitted effect of over 60% in size
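Recombinant Kinase-Glo luciferase, 10 uM ATP (linear range), luciferin; imidazole pH 7.2 / KCl / MgCl2 / Tween / BSA buffer; 8 min RT; luminescence.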
RORgamma inh: blocks mouse ROR gamma transcriptional activity; Drosophila S2 Gal4-RORgamma UAS-luciferase reporter, 20 h; P51450; 310,000 compounds, 5.4% hits; Potency, µM (highest dose often 53.6 µM), usual class: inhibitors; note: nearly all actives have a fitted effect of over 60% in size
Target sequence (P51450 whole entry, looked up, the tested form may be a part): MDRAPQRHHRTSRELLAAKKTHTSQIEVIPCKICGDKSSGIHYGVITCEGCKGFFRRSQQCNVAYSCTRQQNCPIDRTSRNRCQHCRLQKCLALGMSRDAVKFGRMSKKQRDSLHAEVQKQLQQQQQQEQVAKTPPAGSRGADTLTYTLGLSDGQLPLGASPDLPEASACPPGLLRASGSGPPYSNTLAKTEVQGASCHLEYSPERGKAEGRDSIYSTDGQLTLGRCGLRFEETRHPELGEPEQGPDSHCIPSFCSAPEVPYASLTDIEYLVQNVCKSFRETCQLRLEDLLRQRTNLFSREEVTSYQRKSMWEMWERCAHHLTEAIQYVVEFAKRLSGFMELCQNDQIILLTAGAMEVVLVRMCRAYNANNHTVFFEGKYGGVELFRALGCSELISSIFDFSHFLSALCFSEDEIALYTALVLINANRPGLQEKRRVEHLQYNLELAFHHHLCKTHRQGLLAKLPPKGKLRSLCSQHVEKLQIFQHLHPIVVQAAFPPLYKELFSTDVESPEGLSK
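Compounds are pin-transferred onto Drosophila Schneider cells expressing a copper-inducible Gal4–ROR gamma transactivation domain fusion. After 1 hr, copper sulfate is added to 700 uM final; luciferase is read 20 hr later.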
VP16 counter: Gal4-VP16 reporter inhibition counter-screen | Drosophila S2 Gal4-VP16 UAS-luciferase, luminescence, 20 h | Potency, µM (titrated, usually from 53.6 µM), hits mostly inhibitors | 310,000 compounds, 3.5% hits;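 note: Gal4-VP16 expression switched on by copper sulfate through the metallothionein promoter; nearly all actives have a fitted effect of over 50% in size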
Of the large screens only hits and unclear results are named; the others gave an inactive call. Calls come from the whole dose curve; as a rule, active = well fitted curve in the direction sought with a large enough effect; inconclusive = small, poorly fitted or top-dose-only effect, or another doubt; inactive = no such curve, though single readings can be large; an effect the other way counts as inactive or inconclusive.

COc1ccc(C/C(C)=N/NC(=S)Nc2ccccc2)cc1	RORgamma inh 20µM, VP16 counter inconclusive
CCCCCC(=O)/C=C/C=C\C/C=C\C/C=C\CCCC(=O)O	none
COCCNc1nc(C)nc2c1nc(-c1ccccc1)n2CCN1CCCCC1	none
Cc1cc(C)n(-c2nc3ccccc3c(=O)n2OCCOc2ccccc2)n1	RORgamma inh inconclusive, VP16 counter 14.1µM
Cc1nn(C(=O)c2ccco2)c(C)c1Br	none
O=[N+]([O-])c1ccc(S(=O)(=O)Cc2ccccc2)c2nonc12	none (no result: RORgamma inh, VP16 counter)
CCOC(=O)c1[nH]cnc1C(=O)Nc1ccc(Cl)cc1	RORgamma inh inconclusive
COc1cc(C[C@H]2C(=O)OC[C@@H]2Cc2ccc(OC)c(OC)c2)ccc1O	RORgamma inh 6.31µM, VP16 counter 1.12µM
Cc1sc2nc(CN(C(=O)NC3CCCCC3)C3CCCC3)[nH]c(=O)c2c1C	RORgamma inh 8.91µM, VP16 counter 14.1µM
COCCSc1nnc(NC(=O)C2CC(=O)N(CCc3ccc(F)cc3)C2)s1 (stereo not drawn)	none (no result: Luc counter)
O=C(NC(NNc1ccc([N+](=O)[O-])cc1)(C(F)(F)F)C(F)(F)F)c1ccc(Cl)cc1	RORgamma inh 15.8µM, VP16 counter inconclusive
COc1ccc2occ(C(=O)c3ccccc3)c2c1	none
COc1cc(/C=C/C(=O)N2CCN(C(=O)/C=C/c3cc(OC)c(OC)c(OC)c3)CC2)cc(OC)c1OC	none (no result: Luc counter)
O=C(O)C1(S(=O)(=O)CCC(F)=C(F)F)CC1	none
Cc1cc(C(=O)COC(=O)c2n[nH]c3ccccc23)c(C)n1CC1CCCO1 (stereo not drawn)	Luc counter inconclusive, VP16 counter inconclusive
Cc1ccc(CN(C(=O)COc2ccc(C)c(C)c2)C2CCS(=O)(=O)C2)o1 (stereo not drawn)	none (no result: Luc counter)
O=S(=O)(c1ccc(NC(=S)NCc2ccco2)cc1)N1CCCC1	none
O=C(CCc1c[nH]c2ccccc12)OCc1ccc(Br)cc1	none (no result: Luc counter)
COc1cccc(/C=N/Nc2nc(Nc3ccc([N+](=O)[O-])cc3)nc(N3CCCC3)n2)c1O	RORgamma inh 4.5µM
O=C1CNC(=S)N1c1nc2ccccc2s1	RORgamma inh 0.79µM, VP16 counter 5.6µM (no result: Luc counter)
N#C/C(=N\Nc1ccc(S(=O)(=O)N2CCCCC2)cc1)C(N)=S	RORgamma inh inconclusive
Clc1ccccc1-c1nc(N/N=C/c2cccnc2)c2ccccc2n1	RORgamma inh inconclusive
CCN1C(=O)C(C(=O)c2ccccc2)SC1=S (stereo not drawn)	none
COCCNC(=S)N/N=C(\C)c1ccc2cc(OC)ccc2c1	RORgamma inh 1µM, VP16 counter 1µM
CCc1ccccc1NCC(=O)Nc1ccc(Cl)c(C(F)(F)F)c1	VP16 counter inconclusive
CC(=O)OCC(NC(=O)C(COCc1ccccc1)NC(=O)OC(C)(C)C)C1OC(n2cc(C)c(=O)[nH]c2=O)C(OC(C)=O)C1OC(C)=O (stereo not drawn)	none (no result: Luc counter)
Cc1ccc(OCC(=O)NS(=O)(=O)c2ccc(Cl)cc2)cc1	none (no result: Luc counter)
COCc1nnc(NC(=O)COc2ccc3c(c2)OCO3)s1	none (no result: Luc counter)
O=C(Nc1nnc(-c2ccc(Cl)cc2)o1)Nc1ccccc1Cl	none
COc1ccc(C(=O)Nc2cc3c(cc2OC)CCCC3)cc1Br	RORgamma inh inconclusive
Cc1ccc(NC(=O)c2ccc(COc3ccc4c(c3)CCC4)cc2)c(C)c1	RORgamma inh 2.2µM, VP16 counter 8.9µM
O=C(Nc1cccc(Cl)c1)c1ccc2c(c1)SC1=NS(=O)(=O)CCN12	none
Cc1ccc(S(=O)(=O)NCCOc2cc(C)ccc2C)cc1	none (no result: Luc counter)
COc1ccc(N2CCN(CC(=O)Nc3nnc(-c4ccccc4)s3)CC2)cc1	RORgamma inh 10µM, VP16 counter inconclusive
CC1CCN(C(=O)c2ccc3c(c2)OCO3)CC1	none (no result: Luc counter)
Cc1cc(C)c2oc(C(=O)N3CCN(Cc4ccccc4)CC3)cc(=O)c2c1	none (no result: Luc counter)
Cc1cnc(NC(=O)c2cc3c(C)nn(Cc4ccccc4Cl)c3s2)s1	RORgamma inh 3.5µM, VP16 counter 4.5µM
O=C(Cc1ccccc1)Oc1coc(CSc2ncccn2)cc1=O	none
NC(=O)C1CCN(CC(=O)c2c[nH]c3ccc(F)cc23)CC1	VP16 counter 16µM
CCCCN1C(=S)NC[C@@H]1c1ccccc1	RORgamma inh 2.8µM, VP16 counter 13µM (no result: Luc counter)
Cc1ccc(-c2noc(CCC(=O)NCCCN3CCN(c4ccc(F)cc4)CC3)n2)cc1	VP16 counter inconclusive
COc1ccc(Nc2nnc(-c3ccc(C(N)=O)cc3)c3ccccc23)cc1	none (no result: Luc counter)
COc1ccc(NS(=O)(=O)c2ccc(-c3n[nH]c(=S)n3Cc3ccccc3)cc2)cc1	none (no result: Luc counter)
Fc1ccccc1/C=N/Nc1nc(-c2ccccn2)nc2ccccc12	RORgamma inh 0.25µM, VP16 counter 0.5µM (no result: Luc counter)
CC[C@@](N)(C(=O)O)c1ccc(C(=O)O)cc1	none
